Assay results: the supplement of paper PMC11732987, “Enantioselective OTUD7B fragment discovery through chemoproteomics screening and high-throughput optimisation” (Communications Chemistry, 2025)

Legend:
Assay in all cases: log2 ratio of Biotin-Ahx-Ub-VS probe labelling (fragment/DMSO); higher = less target engagement (more negative = stronger competition), active = hit call of the paper (q ≤ 0.05, log2 ratio ≤ -1)
Conditions in all cases: compound concentration: 200 uM; treatment time: 3 h
USP42 = biological target: T1, USP42 (UniProt Q9H9J4)
T1 sequence (whole entry): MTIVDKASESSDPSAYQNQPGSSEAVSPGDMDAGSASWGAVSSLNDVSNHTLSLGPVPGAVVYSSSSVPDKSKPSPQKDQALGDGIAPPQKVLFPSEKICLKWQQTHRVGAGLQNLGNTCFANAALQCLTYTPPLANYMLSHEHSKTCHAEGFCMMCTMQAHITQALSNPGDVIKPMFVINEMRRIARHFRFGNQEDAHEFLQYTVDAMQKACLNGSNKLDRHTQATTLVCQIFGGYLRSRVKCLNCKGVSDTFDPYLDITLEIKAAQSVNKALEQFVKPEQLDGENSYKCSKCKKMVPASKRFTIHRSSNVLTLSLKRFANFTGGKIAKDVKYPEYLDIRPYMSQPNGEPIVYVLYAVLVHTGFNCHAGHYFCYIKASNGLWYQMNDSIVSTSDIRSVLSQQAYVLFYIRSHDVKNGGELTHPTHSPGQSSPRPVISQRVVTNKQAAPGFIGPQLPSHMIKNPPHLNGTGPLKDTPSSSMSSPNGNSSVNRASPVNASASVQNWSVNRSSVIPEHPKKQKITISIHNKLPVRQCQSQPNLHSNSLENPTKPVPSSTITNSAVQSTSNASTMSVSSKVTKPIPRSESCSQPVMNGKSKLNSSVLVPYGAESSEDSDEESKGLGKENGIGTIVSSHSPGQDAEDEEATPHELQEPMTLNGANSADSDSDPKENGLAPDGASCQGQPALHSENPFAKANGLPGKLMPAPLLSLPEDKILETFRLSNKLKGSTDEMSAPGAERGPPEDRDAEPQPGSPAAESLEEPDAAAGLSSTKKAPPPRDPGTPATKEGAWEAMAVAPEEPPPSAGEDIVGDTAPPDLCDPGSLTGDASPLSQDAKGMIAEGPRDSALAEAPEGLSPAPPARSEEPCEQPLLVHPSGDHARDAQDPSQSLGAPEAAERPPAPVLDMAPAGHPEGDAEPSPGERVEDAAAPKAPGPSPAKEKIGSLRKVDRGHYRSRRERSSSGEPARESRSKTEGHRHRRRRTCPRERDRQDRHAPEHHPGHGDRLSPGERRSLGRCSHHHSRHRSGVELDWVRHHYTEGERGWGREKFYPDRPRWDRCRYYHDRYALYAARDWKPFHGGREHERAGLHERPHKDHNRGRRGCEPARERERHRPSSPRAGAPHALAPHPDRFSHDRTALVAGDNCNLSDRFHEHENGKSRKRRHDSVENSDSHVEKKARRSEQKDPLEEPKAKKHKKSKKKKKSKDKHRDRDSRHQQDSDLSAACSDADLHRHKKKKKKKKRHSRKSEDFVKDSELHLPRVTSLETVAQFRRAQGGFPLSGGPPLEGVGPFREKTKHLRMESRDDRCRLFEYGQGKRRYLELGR
Method in brief: (§1)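 HEK293T lysate in Tris/CHAPS/IGEPAL buffer with protease inhibitors (495 µg per sample) was given fragment at 200 µM or vehicle for 3 h, in triplicate. It then received Biotin-Ahx-Ub-VS at 0.5 µM final for 1 h. Labelled DUBs were NeutrAvidin-enriched, digested with LysC and trypsin, and run by diaPASEF LC-MS/MS. Values are average log2 fragment/vehicle ratios by unpaired t-test on global-median-normalised Spectronaut quantities of proteins with ≥2 unique peptides.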

USP46 = USP46 (UniProt P62068)
Method in brief: as §1

USP47 = biological target: T2, USP47 (UniProt Q96K76)
T2 sequence (whole entry): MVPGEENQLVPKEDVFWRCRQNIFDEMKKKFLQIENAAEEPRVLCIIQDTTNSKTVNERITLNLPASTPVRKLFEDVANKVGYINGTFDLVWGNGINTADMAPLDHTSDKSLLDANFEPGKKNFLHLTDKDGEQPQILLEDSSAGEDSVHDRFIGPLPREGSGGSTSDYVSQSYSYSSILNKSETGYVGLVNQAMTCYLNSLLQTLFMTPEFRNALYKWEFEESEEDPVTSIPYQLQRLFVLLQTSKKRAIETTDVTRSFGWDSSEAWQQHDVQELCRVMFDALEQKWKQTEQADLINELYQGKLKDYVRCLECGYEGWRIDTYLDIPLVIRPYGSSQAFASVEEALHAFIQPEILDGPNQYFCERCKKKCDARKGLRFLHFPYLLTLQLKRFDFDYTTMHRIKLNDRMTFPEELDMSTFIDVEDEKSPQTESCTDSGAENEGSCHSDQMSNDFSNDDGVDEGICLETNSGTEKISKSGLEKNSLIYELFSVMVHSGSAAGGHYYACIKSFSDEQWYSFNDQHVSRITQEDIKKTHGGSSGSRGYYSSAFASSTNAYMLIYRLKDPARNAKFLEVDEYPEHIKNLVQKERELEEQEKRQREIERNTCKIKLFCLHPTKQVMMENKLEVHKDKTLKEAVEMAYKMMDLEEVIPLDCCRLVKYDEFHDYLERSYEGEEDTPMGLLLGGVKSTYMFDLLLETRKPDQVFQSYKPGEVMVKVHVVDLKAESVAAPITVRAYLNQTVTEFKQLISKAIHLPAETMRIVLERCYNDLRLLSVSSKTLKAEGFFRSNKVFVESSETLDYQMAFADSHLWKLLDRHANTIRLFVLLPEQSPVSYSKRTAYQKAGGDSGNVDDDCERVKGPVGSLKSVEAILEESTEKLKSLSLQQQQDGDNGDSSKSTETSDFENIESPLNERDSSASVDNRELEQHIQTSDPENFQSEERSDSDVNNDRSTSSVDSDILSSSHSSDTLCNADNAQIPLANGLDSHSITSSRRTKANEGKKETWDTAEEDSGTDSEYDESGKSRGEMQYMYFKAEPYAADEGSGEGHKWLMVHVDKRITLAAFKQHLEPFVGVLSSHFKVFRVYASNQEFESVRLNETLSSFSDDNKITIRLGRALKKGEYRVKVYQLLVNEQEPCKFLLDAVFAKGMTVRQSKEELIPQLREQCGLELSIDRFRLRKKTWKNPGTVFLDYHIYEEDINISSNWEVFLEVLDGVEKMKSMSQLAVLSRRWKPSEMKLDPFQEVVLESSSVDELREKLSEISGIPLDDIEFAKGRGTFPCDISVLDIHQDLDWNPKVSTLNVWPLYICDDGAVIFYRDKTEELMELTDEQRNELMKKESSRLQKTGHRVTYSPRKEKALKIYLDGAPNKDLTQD
Method in brief: as §1

USP48 = biological target: T3, USP48 (UniProt Q86UV5)
T3 sequence (whole entry): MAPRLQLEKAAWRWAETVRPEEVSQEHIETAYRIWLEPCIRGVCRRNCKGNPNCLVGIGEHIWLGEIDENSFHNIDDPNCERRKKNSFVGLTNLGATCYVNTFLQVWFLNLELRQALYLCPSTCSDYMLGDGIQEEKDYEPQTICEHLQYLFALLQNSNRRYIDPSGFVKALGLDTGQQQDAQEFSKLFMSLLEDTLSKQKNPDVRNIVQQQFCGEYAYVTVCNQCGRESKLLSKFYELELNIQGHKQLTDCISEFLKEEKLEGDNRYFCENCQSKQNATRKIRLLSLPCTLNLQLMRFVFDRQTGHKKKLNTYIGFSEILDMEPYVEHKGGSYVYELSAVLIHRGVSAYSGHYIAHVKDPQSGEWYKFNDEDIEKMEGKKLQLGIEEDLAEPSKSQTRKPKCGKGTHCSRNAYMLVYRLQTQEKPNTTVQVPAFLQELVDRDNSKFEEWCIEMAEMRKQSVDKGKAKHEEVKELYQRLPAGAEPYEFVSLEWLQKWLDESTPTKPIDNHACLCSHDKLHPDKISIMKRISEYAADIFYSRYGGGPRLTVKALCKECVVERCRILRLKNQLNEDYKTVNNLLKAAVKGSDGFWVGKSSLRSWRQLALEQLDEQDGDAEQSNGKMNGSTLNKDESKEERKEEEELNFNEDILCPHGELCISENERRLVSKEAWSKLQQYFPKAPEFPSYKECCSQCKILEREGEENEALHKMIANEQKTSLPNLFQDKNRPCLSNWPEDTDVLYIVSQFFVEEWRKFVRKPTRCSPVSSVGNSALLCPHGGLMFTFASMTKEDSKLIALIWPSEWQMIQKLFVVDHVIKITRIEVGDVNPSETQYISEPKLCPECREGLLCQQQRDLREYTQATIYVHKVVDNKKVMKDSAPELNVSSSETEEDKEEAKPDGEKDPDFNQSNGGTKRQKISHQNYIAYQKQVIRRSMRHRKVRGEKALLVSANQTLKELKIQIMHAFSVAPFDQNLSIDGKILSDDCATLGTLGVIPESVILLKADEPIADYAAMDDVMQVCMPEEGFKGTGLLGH
Method in brief: as §1

USP5 = biological target: T4, USP5 (UniProt P45974)
T4 sequence (whole entry): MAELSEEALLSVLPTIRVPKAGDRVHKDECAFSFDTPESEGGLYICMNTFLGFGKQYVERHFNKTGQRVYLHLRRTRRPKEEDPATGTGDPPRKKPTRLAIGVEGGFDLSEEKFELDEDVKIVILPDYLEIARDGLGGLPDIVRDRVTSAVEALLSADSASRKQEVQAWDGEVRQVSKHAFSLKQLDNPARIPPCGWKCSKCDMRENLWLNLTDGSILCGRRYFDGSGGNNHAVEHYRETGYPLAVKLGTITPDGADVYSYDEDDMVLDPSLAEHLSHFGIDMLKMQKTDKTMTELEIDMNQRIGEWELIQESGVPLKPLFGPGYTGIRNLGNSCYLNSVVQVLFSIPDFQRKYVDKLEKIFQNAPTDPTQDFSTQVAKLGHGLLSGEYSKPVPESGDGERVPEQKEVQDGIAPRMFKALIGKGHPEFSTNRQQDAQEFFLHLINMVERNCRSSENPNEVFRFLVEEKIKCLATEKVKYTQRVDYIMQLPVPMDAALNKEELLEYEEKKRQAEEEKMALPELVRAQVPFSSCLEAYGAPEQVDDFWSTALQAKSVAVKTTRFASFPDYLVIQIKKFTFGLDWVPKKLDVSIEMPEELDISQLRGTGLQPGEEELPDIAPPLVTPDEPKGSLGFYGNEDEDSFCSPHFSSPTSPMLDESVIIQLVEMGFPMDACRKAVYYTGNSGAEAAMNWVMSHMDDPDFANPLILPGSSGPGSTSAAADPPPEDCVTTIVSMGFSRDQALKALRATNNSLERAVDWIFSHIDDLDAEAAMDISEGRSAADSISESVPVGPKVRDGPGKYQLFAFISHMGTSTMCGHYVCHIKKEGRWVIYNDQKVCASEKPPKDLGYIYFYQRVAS
Method in brief: as §1

USP54 = USP54 (UniProt Q70EL1)
Method in brief: as §1

USP7 = USP7 (UniProt Q93009)
Method in brief: as §1

USP8 = biological target: T5, USP8 (UniProt P40818)
T5 sequence (whole entry): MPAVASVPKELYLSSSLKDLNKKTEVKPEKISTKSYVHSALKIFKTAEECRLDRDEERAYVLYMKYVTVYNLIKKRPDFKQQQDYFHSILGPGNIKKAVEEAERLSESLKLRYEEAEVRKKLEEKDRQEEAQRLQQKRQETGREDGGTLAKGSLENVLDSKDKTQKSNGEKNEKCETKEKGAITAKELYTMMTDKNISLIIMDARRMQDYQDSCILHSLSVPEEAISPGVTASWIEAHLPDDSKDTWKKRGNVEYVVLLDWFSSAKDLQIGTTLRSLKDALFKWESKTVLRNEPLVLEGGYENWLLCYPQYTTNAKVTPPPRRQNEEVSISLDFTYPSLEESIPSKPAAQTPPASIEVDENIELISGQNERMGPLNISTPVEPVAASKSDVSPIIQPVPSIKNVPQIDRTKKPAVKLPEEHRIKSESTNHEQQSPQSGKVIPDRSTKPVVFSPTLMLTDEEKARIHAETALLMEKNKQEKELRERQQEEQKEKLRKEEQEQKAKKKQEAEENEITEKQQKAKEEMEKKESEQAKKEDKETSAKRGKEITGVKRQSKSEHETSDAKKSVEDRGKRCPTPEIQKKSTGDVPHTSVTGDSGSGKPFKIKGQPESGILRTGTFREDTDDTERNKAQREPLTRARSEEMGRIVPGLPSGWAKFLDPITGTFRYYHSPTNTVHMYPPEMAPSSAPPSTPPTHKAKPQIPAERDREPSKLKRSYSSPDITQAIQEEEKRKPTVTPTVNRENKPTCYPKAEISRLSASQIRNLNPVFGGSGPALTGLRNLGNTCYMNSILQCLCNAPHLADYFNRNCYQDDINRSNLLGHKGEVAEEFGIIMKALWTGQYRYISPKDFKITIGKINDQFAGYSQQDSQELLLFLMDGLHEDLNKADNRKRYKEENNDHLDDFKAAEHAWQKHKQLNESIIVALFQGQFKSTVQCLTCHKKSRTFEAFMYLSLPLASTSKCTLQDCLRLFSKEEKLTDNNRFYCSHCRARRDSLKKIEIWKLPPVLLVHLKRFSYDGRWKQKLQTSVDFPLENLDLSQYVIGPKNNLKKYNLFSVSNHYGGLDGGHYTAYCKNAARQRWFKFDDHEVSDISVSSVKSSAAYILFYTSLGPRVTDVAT
Method in brief: as §1

USP9X = USP9X (UniProt Q93008)
Method in brief: as §1

UniProt O00487 = biological target: UniProt O00487
Method in brief: as §1

Measured: log2 ratio of Biotin-Ahx-Ub-VS probe labelling

USP54, sequence (Q70EL1 whole entry): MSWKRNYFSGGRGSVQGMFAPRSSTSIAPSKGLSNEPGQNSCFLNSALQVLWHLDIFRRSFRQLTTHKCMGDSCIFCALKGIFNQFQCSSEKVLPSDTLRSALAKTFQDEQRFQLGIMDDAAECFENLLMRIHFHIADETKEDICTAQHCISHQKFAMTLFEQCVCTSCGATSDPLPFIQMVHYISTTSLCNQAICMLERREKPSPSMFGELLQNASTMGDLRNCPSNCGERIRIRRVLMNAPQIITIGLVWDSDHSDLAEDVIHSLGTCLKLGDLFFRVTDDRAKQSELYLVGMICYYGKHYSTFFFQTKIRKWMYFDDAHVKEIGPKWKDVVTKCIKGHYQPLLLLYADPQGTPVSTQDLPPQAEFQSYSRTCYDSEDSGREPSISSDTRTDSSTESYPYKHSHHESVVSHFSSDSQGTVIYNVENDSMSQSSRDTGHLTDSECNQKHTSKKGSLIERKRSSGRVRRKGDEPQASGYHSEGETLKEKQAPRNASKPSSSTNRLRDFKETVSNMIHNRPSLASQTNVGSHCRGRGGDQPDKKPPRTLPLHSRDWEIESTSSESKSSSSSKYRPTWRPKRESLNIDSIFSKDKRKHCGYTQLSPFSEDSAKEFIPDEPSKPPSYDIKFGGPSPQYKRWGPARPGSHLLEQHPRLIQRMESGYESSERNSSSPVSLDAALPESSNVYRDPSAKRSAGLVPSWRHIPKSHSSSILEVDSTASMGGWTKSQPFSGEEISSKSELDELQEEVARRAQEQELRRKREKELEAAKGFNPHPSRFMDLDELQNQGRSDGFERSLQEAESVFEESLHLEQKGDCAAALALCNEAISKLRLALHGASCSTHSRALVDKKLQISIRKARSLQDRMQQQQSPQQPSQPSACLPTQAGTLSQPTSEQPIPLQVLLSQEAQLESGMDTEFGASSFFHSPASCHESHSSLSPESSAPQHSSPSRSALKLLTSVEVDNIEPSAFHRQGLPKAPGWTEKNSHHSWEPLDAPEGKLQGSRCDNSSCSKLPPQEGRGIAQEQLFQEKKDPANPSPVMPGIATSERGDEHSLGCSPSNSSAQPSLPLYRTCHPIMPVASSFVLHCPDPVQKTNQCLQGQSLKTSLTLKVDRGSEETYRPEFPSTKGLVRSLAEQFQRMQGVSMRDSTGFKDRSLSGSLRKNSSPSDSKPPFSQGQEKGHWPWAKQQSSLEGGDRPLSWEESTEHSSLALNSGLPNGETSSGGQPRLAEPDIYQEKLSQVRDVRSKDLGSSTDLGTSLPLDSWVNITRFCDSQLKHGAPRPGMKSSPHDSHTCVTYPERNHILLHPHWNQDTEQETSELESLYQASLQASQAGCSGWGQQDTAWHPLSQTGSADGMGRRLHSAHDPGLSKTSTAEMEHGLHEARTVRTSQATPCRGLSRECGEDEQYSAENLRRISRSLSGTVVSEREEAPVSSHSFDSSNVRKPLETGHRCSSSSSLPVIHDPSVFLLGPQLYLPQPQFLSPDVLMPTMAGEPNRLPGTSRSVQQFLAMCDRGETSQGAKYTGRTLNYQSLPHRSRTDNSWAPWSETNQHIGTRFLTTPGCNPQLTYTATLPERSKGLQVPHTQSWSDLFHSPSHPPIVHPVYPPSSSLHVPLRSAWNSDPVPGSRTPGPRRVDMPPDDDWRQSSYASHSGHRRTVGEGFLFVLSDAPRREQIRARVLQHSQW
USP46, sequence (P62068 whole entry): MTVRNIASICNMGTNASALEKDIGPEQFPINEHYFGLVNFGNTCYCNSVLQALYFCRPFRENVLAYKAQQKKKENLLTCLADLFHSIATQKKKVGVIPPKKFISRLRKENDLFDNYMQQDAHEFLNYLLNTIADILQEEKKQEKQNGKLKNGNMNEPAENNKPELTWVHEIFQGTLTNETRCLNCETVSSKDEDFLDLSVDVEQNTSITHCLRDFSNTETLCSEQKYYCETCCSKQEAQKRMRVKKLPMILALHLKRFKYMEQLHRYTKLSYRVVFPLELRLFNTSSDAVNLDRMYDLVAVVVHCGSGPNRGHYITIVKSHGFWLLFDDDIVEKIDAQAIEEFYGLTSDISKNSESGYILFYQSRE
USP7, sequence (Q93009 whole entry, looked up): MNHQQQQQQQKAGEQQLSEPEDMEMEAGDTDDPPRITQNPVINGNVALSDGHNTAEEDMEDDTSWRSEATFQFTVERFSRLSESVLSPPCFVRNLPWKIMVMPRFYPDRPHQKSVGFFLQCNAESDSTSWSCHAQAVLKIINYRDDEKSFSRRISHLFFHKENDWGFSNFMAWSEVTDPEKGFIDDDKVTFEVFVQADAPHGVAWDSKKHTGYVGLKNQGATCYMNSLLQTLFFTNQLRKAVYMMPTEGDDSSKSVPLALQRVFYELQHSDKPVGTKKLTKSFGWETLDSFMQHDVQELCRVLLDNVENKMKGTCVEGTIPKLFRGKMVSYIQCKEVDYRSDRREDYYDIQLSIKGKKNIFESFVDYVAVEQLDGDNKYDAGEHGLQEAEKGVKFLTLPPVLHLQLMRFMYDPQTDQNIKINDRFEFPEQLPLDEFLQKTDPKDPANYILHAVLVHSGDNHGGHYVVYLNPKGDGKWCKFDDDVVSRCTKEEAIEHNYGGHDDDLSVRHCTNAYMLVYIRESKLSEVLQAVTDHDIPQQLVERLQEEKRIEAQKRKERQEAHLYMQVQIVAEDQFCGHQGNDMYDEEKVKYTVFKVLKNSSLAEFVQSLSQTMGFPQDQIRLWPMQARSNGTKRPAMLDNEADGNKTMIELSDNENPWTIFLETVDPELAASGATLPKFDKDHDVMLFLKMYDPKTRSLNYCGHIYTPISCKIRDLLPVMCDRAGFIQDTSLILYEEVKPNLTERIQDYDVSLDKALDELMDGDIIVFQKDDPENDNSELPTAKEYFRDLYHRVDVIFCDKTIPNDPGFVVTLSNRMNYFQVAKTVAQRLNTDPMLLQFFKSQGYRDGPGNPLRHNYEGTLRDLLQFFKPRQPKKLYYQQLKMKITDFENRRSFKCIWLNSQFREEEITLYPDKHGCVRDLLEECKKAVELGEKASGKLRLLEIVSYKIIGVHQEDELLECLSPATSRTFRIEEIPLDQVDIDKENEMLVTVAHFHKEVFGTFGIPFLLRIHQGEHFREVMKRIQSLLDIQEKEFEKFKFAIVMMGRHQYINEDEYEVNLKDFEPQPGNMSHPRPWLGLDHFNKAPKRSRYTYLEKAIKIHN
UniProt O00487, sequence (O00487 whole entry): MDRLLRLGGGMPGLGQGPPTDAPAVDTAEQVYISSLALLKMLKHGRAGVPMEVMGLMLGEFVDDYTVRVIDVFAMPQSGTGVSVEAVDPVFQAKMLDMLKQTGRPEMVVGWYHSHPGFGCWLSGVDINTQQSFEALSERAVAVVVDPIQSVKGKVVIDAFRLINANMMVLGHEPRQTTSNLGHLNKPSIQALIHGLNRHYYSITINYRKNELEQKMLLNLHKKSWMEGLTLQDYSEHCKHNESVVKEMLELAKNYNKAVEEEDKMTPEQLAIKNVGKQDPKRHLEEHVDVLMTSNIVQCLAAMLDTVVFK

Cc1noc(C)c1CNC(=O)CCl
inactive: USP42 0.262 | USP46 -0.347 | USP47 0.0132 | USP48 -0.547 | USP5 -0.403 | USP54 1.07 | USP7 -0.406 | USP9X -0.717 | UniProt O00487 -0.395
active: USP8 -1.2
